# Data: PubChem BioAssay AID652062 (Broad Institute, 2013)
# Among all 1,400 compounds or so, about 1,100 (79%) were called active.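 Rule for the calls: active = fitted half-maximal concentration of a falling signal no higher than twice the top valid dose in every test run; inconclusive = runs disagree, or flat partial inhibition, or poor fit; inactive = every run inactive: flat, wrong direction, or potency beyond limit.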 So high a share suggests a set chosen from earlier hits. Only a sample is shown. Results with a measured potency or affinity are listed apart.
# Assay: HIV-1 AD8 envelope cell-cell fusion blockers – cherry-pick, dose response (AID 652062)
# Details: HeLa-AD8 Env / CEM-CCR5 cell fusion, luciferase; at 35 µM (top of the series) unless noted
row,Structure (SMILES),"activity change, negative = inhibition"
1,COc1cccc(S(=O)(=O)N[C@H]2CC[C@H](CC(=O)NCc3ccncc3)O[C@@H]2CO)c1,30.8%
2,Cc1ccc2c(c1)C(=C(C#N)C#N)CCN2,85.1%
3,C[C@H]1CN([C@@H](C)CO)S(=O)(=O)c2ccc(-c3cccc(C#N)c3)cc2O[C@H]1CN(C)Cc1cccc(F)c1,4.15%
4,C[C@H]1CN([C@@H](C)CO)S(=O)(=O)c2ccc(-c3ccc(F)cc3)cc2O[C@H]1CN(C)Cc1cccc(F)c1,-95%
5,C[C@@H]1CN([C@H](C)CO)S(=O)(=O)c2ccc(-c3ccccc3)cc2O[C@@H]1CN(C)Cc1ccccc1,-17.9%
6,COc1cc(-c2cc(OC)c(O)c(OC)c2)cc(OC)c1O,27.9%
7,CCc1nc(N2CCCCC2C)c2oc3ccccc3c2n1 (stereo not drawn),131%
8,CCc1nc(N2CCCCC2)c2oc3ccccc3c2n1,16.4%
9,C=CCN1C(=S)CC(c2ccccc2)=Nc2ccccc21,1.53%
10,C[C@H](CO)N1C[C@H](C)[C@@H](CN(C)Cc2ccncc2)Oc2cc(C3=CCCCC3)ccc2S1(=O)=O,57.2% [at 15 µM]
11,C[C@@H]1CN([C@@H](C)CO)S(=O)(=O)c2ccc(C3=CCCC3)cc2O[C@@H]1CN(C)C(=O)C1CCOCC1,50.5%
12,COc1ccc(Nc2ncc(C(=O)N3CCN(c4ccc(F)cc4)CC3)c3ccccc23)cc1,0.701%
13,COc1ccc2[nH]c3c(N4CCC(O)(c5cccc(C(F)(F)F)c5)CC4)ncnc3c2c1,-33.8%
14,Cc1noc(C)c1S(=O)(=O)Nc1cccc2c1O[C@H](CN(C)Cc1ccc(C(F)(F)F)cc1)[C@H](C)CN([C@H](C)CO)C2=O,36.8%
15,C[C@@H]1CN([C@@H](C)CO)C(=O)c2cccc(NS(=O)(=O)c3ccc(F)cc3)c2O[C@@H]1CN(C)Cc1ccc(C(F)(F)F)cc1,-35.8%
16,C[C@@H]1CN([C@H](C)CO)C(=O)c2cccc(NS(=O)(=O)c3ccc(F)cc3)c2O[C@@H]1CN(C)Cc1ccc(C(F)(F)F)cc1,-28.7%
17,COc1ccc(CCNC(=O)COC(=O)c2cccn2C)cc1,-11.1%
18,O=S(=O)(NCC[C@@H]1CC[C@@H](NS(=O)(=O)c2ccccc2Cl)[C@H](CO)O1)c1ccc(Cl)cc1,68.7%
19,O=S(=O)(NCC[C@H]1CC[C@H](NS(=O)(=O)c2ccccc2Cl)[C@H](CO)O1)c1ccc(Cl)cc1,67.6% [at 30 µM]
20,Cc1ccc2c(C)nc(Nc3nc(CSc4nnnn4-c4ccccc4)cc(=O)[nH]3)nc2c1,-21.8%
21,C=CCOc1c(Br)cc(CNc2ccc(NC(=O)C(C)C)c(OC)c2)cc1OC,129%
22,Cc1ccc(NC(=O)c2ccc(OCC3CCCO3)cc2)cc1Cl (stereo not drawn),-7.89%
23,CC(NC(=O)c1ccccc1NC(=O)CN1CCc2ccccc2C1)c1ccccc1 (stereo not drawn),-3.06%
24,O=C1c2cccnc2C(Nc2ccc(S(=O)(=O)N3CCCCCC3)cc2)N1Cc1ccccc1 (stereo not drawn),-20.4%
25,O=C1c2cccnc2C(Nc2ccc(S(=O)(=O)N3CCCCC3)cc2)N1Cc1ccccc1 (stereo not drawn),6.27%
26,CCCc1cc(C(=O)NCc2ccc(OC)cc2)no1,14.3%

row,Structure (SMILES),"activity change, negative = inhibition"
1,Cc1noc(C)c1S(=O)(=O)N(C)C[C@H]1Oc2ccc(NC(=O)Nc3ccccc3)cc2CC(=O)N([C@H](C)CO)C[C@H]1C,14.5%
2,CCNC(=O)C[C@@H]1CC[C@@H]2[C@H](COC[C@@H](O)CN2C(=O)c2ccccn2)O1,66.2%
3,CC(C)NC(=O)N(C)C[C@@H]1Oc2ccc(NC(=O)C3CC3)cc2CC(=O)N([C@H](C)CO)C[C@H]1C,-3.87%
4,CC(C)NC(=O)N(C)C[C@@H]1Oc2ccc(NC(=O)C3CC3)cc2CC(=O)N([C@@H](C)CO)C[C@@H]1C,-3.66%
5,Nc1ncn([C@H]2C[C@H](O)[C@@H](CO)O2)c(=O)n1,8.34%
6,C[C@@H]1CN([C@@H](C)CO)S(=O)(=O)c2ccc(-c3ccccc3)cc2O[C@H]1CN(C)S(C)(=O)=O,54.4%
7,Nc1nc2c(ncn2[C@@H]2O[C@H](C(=O)NCC(c3ccccc3)c3ccccc3)[C@@H](O)[C@H]2O)c(=O)[nH]1,19.5%
8,C[C@@H]1CN([C@H](C)CO)C(=O)c2cccc(NS(=O)(=O)c3cn(C)cn3)c2O[C@H]1CN(C)C(=O)Nc1ccc(F)cc1,0.184%
9,O=C(CC1C(=O)NCCN1Cc1cccc(F)c1)NC1CCCCC1 (stereo not drawn),73.6%
10,CCN(CCn1cccn1)C(=O)CC1C(=O)NCCN1CCc1ccccc1 (stereo not drawn),27.6%
11,CCCCNC(=O)C[C@H]1C[C@@]2(C(=O)OC)C(=C[C@H](C(C)(C)C)O[C@@H]2C)N(Cc2ccc3c(c2)OCO3)C1=O,26.7%
12,Cc1ccc2c(c1)c1c3n2CCN(CC(N)=O)C3CCC1 (stereo not drawn),38.7%
13,Cc1ccc(Cn2ncc3c(N4CCN(c5ccc(C)cc5)CC4)ncnc32)cc1,-19.9%
14,Cc1ccc(-n2ncc3c(N4CCN(c5ccccc5)CC4)ncnc32)c(C)c1,-35.1%
15,COc1ccc(NS(=O)(=O)c2cccc(C(=O)NNC(=O)CNC(=O)c3ccc(C)cc3)c2)cc1,3.44%
16,CCOC(=O)[C@]12CCC=C1N(Cc1ccc3c(c1)OCO3)C(=O)[C@H](CC(=O)NCC13CC4CC(CC(C4)C1)C3)C2,17.3% [at 16 µM]
17,COC(=O)[C@]12CCCCC=C1N(Cc1ccco1)C(=O)[C@H](CC(=O)NCCc1ccccc1OC)C2,99.6%
18,C[C@@H]1CN([C@H](C)CO)C(=O)c2cc(NC(=O)Nc3ccccc3)ccc2O[C@@H]1CN(C)S(=O)(=O)c1ccccc1,138%
19,CCOC(=O)[C@@H]1[C@H]2COc3cc(OC)ccc3[C@H]2N2C(=O)N(c3cccc(F)c3)C(=O)[C@@]12C,236%
20,C[C@H]1CN([C@@H](C)CO)C(=O)c2cccc(NC(=O)Nc3ccc(C(F)(F)F)cc3)c2O[C@H]1CN(C)S(=O)(=O)c1ccccc1,-14.4%
21,CCN(CC)S(=O)(=O)c1ccc(NC(=O)Nc2cccc(C(F)(F)F)c2)cc1,-121%
22,CCc1nnc(NC(=O)[C@@H](NC(=O)c2cccc(S(=O)(=O)N(CC)CC)c2)C(C)C)s1,52.6%
23,O=C(NCc1ccco1)c1ccc(Cn2c(=O)c3ccccc3n(Cc3cccc(F)c3)c2=O)cc1,15.9%
24,CCCCCn1c(C(C)NC(=O)CCC)nc2ccccc21 (stereo not drawn),-19.3%
25,COc1cc2c(c(OC)c1OC)[C@@]1(c3ccccc3)CCCC[C@H]1[C@@H]2NC(=O)C(F)(F)F,-28.2%
26,Cc1ccc(NS(=O)(=O)c2cc(C(=O)N(C)C3CCN(C)CC3)ccc2Cl)cc1Cl,81.1%

row,Structure (SMILES),"activity change, negative = inhibition"
1,CCN(c1nc(N)c(C(=O)N=C(N)N)nc1Cl)C(C)C,-8.55%
2,Cc1[nH]c2ccccc2c1/C=N\NC(=O)c1ccccc1Cl,8.5%
3,CN1CCc2ccccc2Cc2[nH]c3ccccc3c2CC1,-17.8%
4,CC(C)OCCCn1c(=S)[nH]c2ccc(N3CCOCC3)cc2c1=O,-27.3%
5,O=C(NCc1ccccc1)[C@@H]1CCCN1C(=O)[C@@H]1CCCN1C(=O)c1cccc2ccccc12,-3.32%
6,Cc1cc(C(=O)N2CCC(C(=O)O)CC2)c(C(F)(F)F)o1,-10.2%
7,C[C@@H]1CN([C@@H](C)CO)C(=O)c2cc(NC(=O)c3ccccc3)ccc2O[C@@H](C)CCCCO[C@H]1CN(C)Cc1ccc(C(=O)O)cc1,52.2%
8,C[C@@H]1CN([C@@H](C)CO)C(=O)c2cc(NC(=O)c3ccncc3)ccc2O[C@H]1CN(C)Cc1ccncc1,56.3%
9,COc1ccc(CN(C)C[C@@H]2Oc3ccc(NC(=O)Nc4ccc(OC)cc4)cc3C(=O)N([C@H](C)CO)C[C@@H]2C)cc1,64%
10,C[C@@H]1CN([C@@H](C)CO)C(=O)c2cc(NC(=O)c3ccncc3)ccc2O[C@@H]1CN(C)Cc1ccncc1,34.4%
11,O=c1[nH]c(=O)n([C@H]2C[C@H](O)[C@@H](CO)O2)cc1F,-10.2%
12,Cc1cc(C)nc(/N=C(\N)Nc2ccc(CC(=O)OC(C)C)cc2)n1,39.8%
13,C[C@@]12C(=O)N(Cc3ccc(F)cc3)CC(=O)N1[C@H]1c3cc(Cl)ccc3OC[C@@H]1[C@@H]2c1ccccc1,19.5%
14,CN(C[C@H](Cc1ccccc1)N(C[C@H](c1ccccc1)N(CCc1ccccc1)N=O)N=O)N=O,-5.55%
15,Cc1ccc(S(=O)(=O)Nc2ccc3c(c2)C(=O)N([C@H](C)CO)C[C@@H](C)[C@H](CN(C)S(=O)(=O)c2ccc(F)cc2)O3)cc1,-22.9% [at 16 µM]
16,C[C@@H]1CN([C@@H](C)CO)C(=O)c2cc(NS(=O)(=O)c3ccccc3)ccc2O[C@H]1CN(C)Cc1ccc(Oc2ccccc2)cc1,132%
17,Cc1ccc(S(=O)(=O)Nc2ccc3c(c2)CC(=O)N([C@@H](C)CO)C[C@H](C)[C@@H](CN(C)Cc2ccc(-c4ccccc4)cc2)O3)cc1,215% [at 18 µM]
18,O=C(C1CCCCC1)N1CCCC(c2nc3c(nnn3Cc3ccccc3)c(=O)[nH]2)C1 (stereo not drawn),-8.09% [at 16 µM]
19,Cc1ccc(S(=O)(=O)N(C)C[C@@H]2Oc3ccc(NS(=O)(=O)c4c(C)noc4C)cc3CC(=O)N([C@H](C)CO)C[C@@H]2C)cc1,-10.8%
20,C[C@H](CO)N1C[C@H](C)[C@@H](CN(C)S(=O)(=O)c2ccc(F)cc2)Oc2ccc(NS(=O)(=O)c3cn(C)cn3)cc2CC1=O,35.3%
21,C[C@H](CO)N1C[C@H](C)[C@H](CN(C)S(=O)(=O)c2ccccc2)Oc2ccc(NS(=O)(=O)c3ccc(F)cc3)cc2CC1=O,10.2%
22,CCNc1ncnc2c1cnn2C1CCCO1 (stereo not drawn),-11.7%
23,C[C@@H]1CN([C@@H](C)CO)C(=O)Cc2cc(NC(=O)NC3CCCCC3)ccc2O[C@@H]1CN(C)S(=O)(=O)c1ccc(Cl)cc1,-18.9%
24,O=C(Nc1cccc(F)c1)N[C@H]1CC[C@@H](CCNS(=O)(=O)c2cccc(Cl)c2)O[C@H]1CO,15.8%
25,CCS(=O)(=O)N[C@H]1CC[C@@H](CC(=O)NCc2ccc(Cl)cc2)O[C@@H]1CO,46.4%
26,COc1cccc(CNC(=O)C[C@@H]2C=C[C@H](NC(=O)C3CCC3)[C@H](CO)O2)c1,64%
